# Unmarked numbers belong to inactive results. Activity calls are given as the source filed them.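 How the source made its calls: active means blocks over 60% of fluorescent estradiol binding at 10 µM; inactive means the rest.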
# Target: G-protein coupled estrogen receptor 1 (Homo sapiens) (UniProt Q99527)
# Experiment: displacement of E2-Alexa633 from GPER – cell-based, Cos7 GPR30-GFP, flow cytometry, 10 µM, primary screen (AID 1212)
# Settings: fluorescent estrogen competition, at 10 µM; stronger effect = higher value
Compound,inhibition,outcome
CCOc1ccc(NS(=O)(=O)c2ccc3c(c2)[C@H]2C=CC[C@H]2[C@@H](c2ccc([N+](=O)[O-])cc2)N3)cc1,55%,
COc1cc2c(cc1OC)CC(C)(C)N(Cc1ccco1)C2,5%,
CCCOc1cc2oc(=O)c3c(c2cc1CC)CCCC3,,inactive
CCOC(=O)c1c(N)sc2c1CC(C)(C)NC2(C)C,10%,
COc1cc2c(c([N+](=O)[O-])c1)NC(c1ccc(Br)cc1)C1CC=CC21 (configuration not stated),,inactive
CCc1cc2c3c(c(=O)oc2cc1OCC(=O)O)CCCC3,10%,
CC(=O)Oc1ccc(C2Nc3c(C(=O)O)ccc([N+](=O)[O-])c3C3C=CCC32)cc1 (configuration not stated),99% (active),
COc1ccc(-n2cc3c(c(C#N)c2=N)CC(C)(C)CC3=O)cc1,,inactive
COc1cc([N+](=O)[O-])cc2c1NC(c1ccccc1)C1CC=CC21 (configuration not stated),34%,
O=C1CC(c2ccncc2)c2cc3c(cc2N1)OCCO3 (configuration not stated),1%,
CC(=O)Oc1ccc2c(c1)CCC1C2C(O)CC2(C)C(=O)CCC12 (configuration not stated),,inactive
CC1(C)Cc2[nH]c3ccccc3c2C(C)(C)N1,,inactive
O=C(O)c1ccc([N+](=O)[O-])c2c1NC(c1ccccc1)C1CC=CC21 (configuration not stated),100% (active),
CCOc1cc2c(c([N+](=O)[O-])c1)NC(c1ccc(Cl)cc1)C1CC=CC21 (configuration not stated),,inactive
Cc1cc(C(C)CO)cc(C(C)(C)C)c1O (configuration not stated),,inactive
CC(=O)c1ccc(N2Cc3ccccc3C2)cc1,,inactive
COc1ccc(NS(=O)(=O)c2ccc3c(c2)[C@H]2C=CC[C@H]2[C@@H](c2ccc(F)cc2)N3)cc1,56%,
N#Cc1c2c(c(=O)n3c1[nH]c1ccccc13)CCCC2,15%,
CC1CCN(Cc2c(O)ccc3c4c(c(=O)oc23)CCC4)CC1,,inactive
CCCCCCc1cc2c3c(c(=O)oc2cc1OCC(=O)O)CCCC3,,inactive
CCOc1cc2c(c([N+](=O)[O-])c1)NC(c1ccc(Br)cc1)C1CC=CC21 (configuration not stated),23%,
COc1cc(C2C3C(C)N(C)C(=O)N(C)C3N(C)C(=O)N2C)ccc1O (configuration not stated),,inactive
COc1cc2c(cc1OC)C(Cc1ccc(O)cc1)N(C)CC2 (configuration not stated),1%,
CC1CCC2(C)c3[nH]c4ccccc4c3CCN2C1=O (configuration not stated),2%,
COc1cc([N+](=O)[O-])cc2c1N[C@@H](c1ccc(C(=O)O)cc1)[C@H]1CC=C[C@@H]21,91% (active),
CC1(C)C=C(c2ccc(O)cc2)CC(C)(C)N1,,inactive
CCOc1cc2c(c([N+](=O)[O-])c1)NC(c1ccccc1)C1CC=CC21 (configuration not stated),38%,

# — PubChem BioAssay AID1212 (NMMLSC, 2008)
